The full list was thinned out, with hits kept by preference.
Cruzain inh noDet: blocks cruzain activity in detergent-free assay. P25779. purified cruzain, Z-FR-AMC fluorescence, no detergent. Potency, µM, most hits filed as inhibitors. 2.3% of 200,000 active; further: nearly all actives have a fitted effect of over 40% in size
Target sequence (P25779 123-467 limits assumed): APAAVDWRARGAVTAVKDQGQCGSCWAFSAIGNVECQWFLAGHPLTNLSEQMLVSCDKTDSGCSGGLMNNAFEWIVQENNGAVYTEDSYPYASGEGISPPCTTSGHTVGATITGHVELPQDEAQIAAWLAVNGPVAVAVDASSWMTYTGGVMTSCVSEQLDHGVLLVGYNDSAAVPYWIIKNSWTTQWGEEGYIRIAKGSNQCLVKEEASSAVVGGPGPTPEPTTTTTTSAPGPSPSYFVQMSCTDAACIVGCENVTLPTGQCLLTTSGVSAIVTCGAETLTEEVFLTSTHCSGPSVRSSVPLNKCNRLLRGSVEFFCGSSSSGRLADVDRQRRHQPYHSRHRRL
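Detergent-free condition (0.00005% Triton X-100) in acetate buffer pH 5.5 with DTT. 1.5 nM enzyme and compound were pre-mixed 15 min, then 2 uM Z-FR-AMC substrate added; reaction progress from fluorescence change between first and third reads (60 s).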
NS1 inh: inhibitors of influenza NS1 protein function. Potency, µM (series often up to 46.1 µM). 0.4% of 270,000 active. AID 2326; calls by dose curve; further: actives are rising curves; nearly all actives have a fitted effect of over 50% in size
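Growth recovery, yeast-based: influenza A NS1 expressed in S. cerevisiae causes slow growth, and suppressors are detected by OD600. The parent strain without NS1 is used as positive control.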
Cruzain inh Det: cruzain (T. cruzi) inhibition with detergent; AID 1478; Potency, µM, actives largely listed as inhibitors; purified cruzain, Z-FR-AMC fluorescence, 0.01% Triton; 0.43% of 200,000 active; P25779; further: nearly all actives have a fitted effect of over 40% in size
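Sodium acetate buffer (100 mM, pH 5.5) containing 5 mM DTT and 0.01% Triton X-100 hosted 1.5 nM cruzain and test compound for 15 min at room temperature. Cleavage of 2 uM Z-FR-AMC was then tracked by fluorescence.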
Flu NS1 inh: validation of influenza NS1 protein function inhibitors. shares compounds with NS1 inh. influenza NS1 function cell assay, 15-point titration. activity change, negative = inhibition, % at 32.9 µM. 1,400 tested, under 10 active. AID 492980; calls by dose curve
Flu PR8 replic: influenza virus titer reduction, NS1 project; 30% of 95 active; virus titer (log TCID50), log10 TCID50 at 5 µM; shares compounds with NS1 inh; MDCK infected influenza A/PR/8/34, virus titer TCID50; hits give low values; call rule not given here
Large screens that a line does not name were inactive (follow-up assays come after a bar, where shown). Unless noted, the call rests on the fitted dose curve; in most records, active means well fitted curve in the direction sought with a large enough effect; inconclusive means small, poorly fitted or top-dose-only effect, or another doubt; inactive means no such curve, though single readings can be large; an effect the other way counts as inactive or inconclusive.

O=C(Cc1csc(Nc2nc(=S)[nH]c3ccccc23)n1)NCc1ccccc1Cl	Cruzain inh noDet inconclusive
O=C(Nc1nc(-c2ccccc2)cs1)C1CCCN(S(=O)(=O)c2ccccc2)C1 (configuration not stated)	Cruzain inh noDet 20µM, NS1 inh 11.2µM | Flu NS1 inh inactive
Cc1cccc(CNC(=O)Cn2nc(C)c3nn(-c4ccc(Cl)cc4)c(C)c3c2=O)c1	none (no result: NS1 inh)
COc1ccc(C2N(c3ccc(OC)cc3)C(=O)C3CCCN32)cc1 (configuration not stated)	none
CCOc1ccc(-c2nc(SCC(=O)Nc3ccc(C)c(C)c3)n3[nH]c(=O)cc3n2)cc1	none (no result: NS1 inh)
COc1cc(NC(=O)O[C@@H]2C(=O)c3cc(Br)ccc3O[C@H]2c2ccc3c(c2)OCO3)cc(OC)c1OC	none (no result: NS1 inh)
COc1cccc([C@@H]2Nc3ccc(C(=O)O)cc3[C@@H]3C=CC[C@@H]32)c1OC	none (no result: NS1 inh)
CC(=O)OCC(=O)[C@]12OC(C)(C)O[C@@H]1C[C@H]1[C@H]3CC=C4C[C@@H](O)CC[C@]4(C)[C@H]3CC[C@]12C	none
Nc1nonc1-c1nc2ccccc2n1CC(=O)Nc1ccc(F)cc1	none (no result: NS1 inh)
Cc1ccc(NC(=O)c2c(C)nn(-c3ccccc3)c2-n2cccc2)c(Cl)c1	none (no result: NS1 inh)
CC[C@@H]1[C@@H]2Cc3ccc(O)cc3[C@@]1(CC)CCN2C	none
CN(CCc1ccccn1)c1ccc2c(c1)C(=O)c1ccccc1-2	none
CCCC(=O)Nc1nc2c(s1)COc1ccccc1-2	none (no result: Cruzain inh noDet, Cruzain inh Det)
CC(C)NC(=O)CCSc1nc(-c2ccc3c(c2)OCO3)cc(C(F)(F)F)n1	none (no result: NS1 inh)
C=CCC(Nc1ccc(OC)cc1)(C(=O)OCC)c1ccccc1 (configuration not stated)	none (no result: NS1 inh)
COc1ccc(-c2csc(NC(=O)c3ccc(S(=O)(=O)N4CCc5ccccc5C4)cc3)n2)c(OC)c1	Cruzain inh noDet 3.98µM, NS1 inh 12.6µM | Flu NS1 inh inactive
COc1ccc(N(C(=O)c2snc(C(N)=O)c2N)C(C(=O)NC2CCCC2)c2ccc3ncccc3c2)cc1 (configuration not stated)	none (no result: Cruzain inh noDet, Cruzain inh Det)
Cc1cccc(N=C2NC(=O)/C(=C/c3cccs3)S2)c1	Cruzain inh noDet inconclusive
CC1=C(/C=C\C(=O)O)C(C)(C)CCC1	none
Cc1nc2c(-c3ccc(F)cc3)c(C)nn2c(C)c1CCC(=O)N1CCC(Cc2ccccc2)CC1	Cruzain inh noDet inconclusive, NS1 inh 7.08µM | Flu NS1 inh inactive
COc1ccc(N(C(=O)c2snc(C(N)=O)c2N)C(C(=O)NC2CCCC2)c2ccc(F)cc2)c(OC)c1 (configuration not stated)	none (no result: Cruzain inh noDet, Cruzain inh Det)
CCn1nc(-c2ccccc2)c(-c2ccccc2)c(C(=O)OCCOC)c1=O	none (no result: NS1 inh)
CC1=CC(=O)CC(C)(C)[C@]1(O)/C=C\C(C)=C\C(=O)O	none
Cc1nn(-c2ccccc2)c(N2CCCC2)c1/C=N/n1cnc2scc(-c3ccccc3)c2c1=O	none
COc1ccc(-c2cc(C(=O)NC3=NCCS3)c3ccccc3n2)cc1OC	none (no result: Cruzain inh noDet, Cruzain inh Det)
CCOC(=O)c1c(-c2ccc(C)cc2)csc1NC(=O)C1CC=CCC1C(=O)O (configuration not stated)	Cruzain inh noDet inconclusive
Cc1ccccc1Nc1nc(N)nc(CSCC(=O)Nc2cccc(Br)c2)n1	NS1 inh inconclusive | Flu NS1 inh inactive
Cc1sc2ncn(CC(=O)Nc3ccc(C(C)C)cc3)c(=O)c2c1S(=O)(=O)N1CCN(c2ncccn2)CC1	none (no result: NS1 inh)
Cc1cc(N(C)Cc2ccccc2)n2nc(-c3ccc(C(C)(C)C)cc3)nc2n1	none (no result: NS1 inh)
O=C(Nc1nc(-c2ccccc2)cs1)c1ccc(S(=O)(=O)N2CCc3ccccc32)cc1	Cruzain inh noDet 6.31µM, NS1 inh 5.01µM | Flu NS1 inh inconclusive
CC(=O)N=c1n(C)c2ccccc2n1CCOc1ccccc1	NS1 inh inconclusive | Flu NS1 inh inactive
CC(C)NS(=O)(=O)c1ccc(OCC(=O)Nc2cccc(F)c2)cc1	NS1 inh inconclusive (no result: Cruzain inh noDet, Cruzain inh Det) | Flu NS1 inh inactive
CCCCC/C=C\C/C=C\C/C=C\CCCCCCC(=O)NCC(=O)O	none (no result: NS1 inh)
CC1CCCN(C(=O)Cn2nnc(-c3ccc(N(C)C)cc3)n2)C1 (configuration not stated)	none (no result: Cruzain inh noDet, Cruzain inh Det)
COc1cc(NC(=O)N[C@@H](Cc2ccccc2)C(=O)O)cc(OC)c1	NS1 inh inconclusive | Flu NS1 inh inactive
Cc1ccc(-n2c(=S)[nH]c3nc4c(cc3c2=O)COC(C)(C)C4)cc1	Cruzain inh noDet inconclusive
COc1cc(C(c2c(C(=O)O)[nH]c3ccccc23)c2c(C(=O)O)[nH]c3ccccc23)ccc1OCc1ccccc1	NS1 inh 6.31µM (no result: Cruzain inh noDet, Cruzain inh Det) | Flu NS1 inh inactive
COc1ccc(OC)c(NC(=O)c2ccccc2NS(=O)(=O)c2cccc3cccnc23)c1	Cruzain inh noDet inconclusive, NS1 inh 14.1µM | Flu NS1 inh inactive
O=C(/C=C/c1ccccc1)NC(NC(=S)Nc1ccc(Cl)cc1)C(Cl)(Cl)Cl (configuration not stated)	Cruzain inh noDet inconclusive
Cc1[nH]c2ccccc2c1C(=O)COC(=O)CCS(=O)(=O)c1ccccc1Cl	none
O=C(Nc1cccc2ccccc12)c1ccccc1NS(=O)(=O)c1cccc2cccnc12	NS1 inh 11.2µM | Flu NS1 inh inconclusive
NC(CSS(=O)(=O)O)=N[C@@H]1C[C@H]2CC[C@@H]1C2	none
O=c1oc2ccccc2c2c1C1O[C@](c3ccsc3)(Cc3ccccc31)O2	none (no result: Cruzain inh noDet, Cruzain inh Det)
CCC1CCCCN1CCCNC(=O)CN1C(=O)CSc2ccc(S(=O)(=O)N3CCC(C)CC3)cc21 (configuration not stated)	NS1 inh 1.78µM | Flu NS1 inh inactive
CCOC(=O)N1CCC(NC(=O)c2ccc3c(c2)sc2nc(-c4ccccc4)cn23)CC1	Cruzain inh noDet inconclusive, NS1 inh inconclusive | Flu NS1 inh inactive | Flu PR8 replic 7.5
COc1ccccc1C1N(c2ccc(Cl)cc2)C(=O)C2CCCN21 (configuration not stated)	NS1 inh 11.2µM | Flu NS1 inh inactive
CC(O)/C=C/c1cccc[n+]1C (configuration not stated)	NS1 inh 12.6µM | Flu NS1 inh inactive
CCc1ccccc1NC(=O)COc1ccc2c(=O)c(Oc3cc(C)ccc3C)coc2c1	Cruzain inh noDet inconclusive
CS(=O)(=O)N1CCc2cc(-c3csc(NC(=O)Cc4ccccc4)n3)ccc21	Cruzain inh noDet inconclusive, NS1 inh 10µM | Flu NS1 inh inactive
CNc1cc(OC)c(C(=O)N[C@@H]2CCN(Cc3ccccc3)[C@H]2C)cc1Cl	none (no result: NS1 inh)
CCCCCCc1cc2cc(-c3nnc(-c4ccccc4O)o3)c(=O)oc2cc1O	none
c1ccc([C@H](CCN2CCCC2)c2ccccn2)cc1	none
O=C(NCc1ccc(F)cc1)N[C@@H](Cc1ccccc1)C(=O)O	NS1 inh 1µM | Flu NS1 inh inactive
COc1ccc(C2N(c3ccc(F)cc3)C(=O)C3CCCN32)cc1 (configuration not stated)	NS1 inh 1.12µM | Flu NS1 inh inactive
CC(=O)Nc1ccc(S(=O)(=O)NCC(=O)OCC(=O)c2cc(C)n(-c3ccc4c(c3)OCO4)c2C)cc1	Cruzain inh noDet inconclusive
O=C(NCCCO)C(=O)NCC(c1ccc2c(c1)OCO2)N1CCN(c2ccc(F)cc2)CC1 (configuration not stated)	NS1 inh 2.24µM (no result: Cruzain inh noDet, Cruzain inh Det) | Flu NS1 inh inactive
CC(C)(C)[C@]1(O)CCN2CC3c4ccccc4CCc4cccc(c43)[C@@H]2C1 (some centres not stated)	none
COc1cc(NC(=O)CN2CCN(c3ccccc3)CC2)c(C)cc1[N+](=O)[O-]	Cruzain inh noDet inconclusive
O=C1CN(C(=O)c2cccc(Br)c2)C(c2ccccc2)c2cc(Cl)ccc2N1 (configuration not stated)	none (no result: NS1 inh)

Screening results: PubChem BioAssay, National Center for Advancing Translational Sciences (NCATS)
